According to PMC4336329 (PLoS ONE, 2015):
About 14,000 (4.5%) of roughly 310,000 compounds showed an effect of 50% or more. Effects have a minus sign here. For the sample, strong results were picked, then their nearest neighbours and some compounds at random.

The compounds below were run against human ether-à-go-go-related gene (hERG) potassium channel (human, UniProt Q12809) (assay: primary screen, population patch clamp on CHO cells stably expressing hERG; higher = less effect of the substance).
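Also: peak tail current of the secondary pulse compared with the same well before compound.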

Sequence of human ether-à-go-go-related gene (hERG) potassium channel (Q12809 whole entry, looked up): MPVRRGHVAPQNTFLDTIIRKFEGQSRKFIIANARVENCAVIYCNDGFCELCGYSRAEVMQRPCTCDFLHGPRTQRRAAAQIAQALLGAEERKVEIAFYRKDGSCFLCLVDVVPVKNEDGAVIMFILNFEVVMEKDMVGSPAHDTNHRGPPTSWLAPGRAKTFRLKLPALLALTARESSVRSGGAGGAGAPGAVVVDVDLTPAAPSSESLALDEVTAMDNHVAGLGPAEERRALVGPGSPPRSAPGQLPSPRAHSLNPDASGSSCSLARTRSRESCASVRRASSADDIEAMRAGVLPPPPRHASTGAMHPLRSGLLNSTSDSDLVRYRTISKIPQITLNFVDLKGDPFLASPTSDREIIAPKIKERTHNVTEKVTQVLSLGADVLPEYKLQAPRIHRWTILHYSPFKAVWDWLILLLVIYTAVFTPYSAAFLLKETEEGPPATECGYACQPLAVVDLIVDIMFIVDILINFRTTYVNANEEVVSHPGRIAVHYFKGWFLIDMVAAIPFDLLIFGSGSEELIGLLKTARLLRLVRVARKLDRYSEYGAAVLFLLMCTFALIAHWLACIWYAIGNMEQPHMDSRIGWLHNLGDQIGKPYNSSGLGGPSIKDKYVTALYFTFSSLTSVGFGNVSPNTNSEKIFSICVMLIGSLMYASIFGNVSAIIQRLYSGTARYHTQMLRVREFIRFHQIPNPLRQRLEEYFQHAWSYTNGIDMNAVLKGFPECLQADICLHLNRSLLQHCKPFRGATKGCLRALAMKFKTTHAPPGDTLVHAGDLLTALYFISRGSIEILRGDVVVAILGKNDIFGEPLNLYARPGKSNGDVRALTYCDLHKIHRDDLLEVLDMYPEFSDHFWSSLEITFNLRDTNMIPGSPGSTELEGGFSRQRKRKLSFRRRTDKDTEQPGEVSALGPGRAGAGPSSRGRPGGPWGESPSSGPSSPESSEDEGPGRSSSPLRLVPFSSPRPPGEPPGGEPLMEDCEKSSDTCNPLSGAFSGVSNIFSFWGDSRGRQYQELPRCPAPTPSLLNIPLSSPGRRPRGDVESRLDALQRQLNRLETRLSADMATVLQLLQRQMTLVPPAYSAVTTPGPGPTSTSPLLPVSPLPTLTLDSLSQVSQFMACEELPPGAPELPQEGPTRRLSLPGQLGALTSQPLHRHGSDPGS

| SMILES | hERG current change (%, negative = inhibition) at 10uM [%] |
| --- | --- |
| COc1ccc(C(=O)c2cc([N+](=O)[O-])ccc2N2CCOCC2)cc1 | -23.5 |
| Cc1ccccc1C(=O)NC(C(N)=O)P(=O)(OC(C)C)OC(C)C (stereo not drawn) | -55.2 |
| COc1cc(C(=O)NCC(=O)NC(C)c2ccc(-n3ccnc3)cc2)cc(OC)c1OC (stereo not drawn) | -3.06 |
| Cc1cc(/C=N/NC(=O)c2ccc(O)cc2)c(C)n1C1CC1 | 20.4 |
| CC(C)(C)N=Cc1cc(-c2ccccc2)sc1O | -17.2 |
| CCc1ccc(Nc2nc(C)cc(C)n2)cc1.Cl | -1.21 |
| CS(=O)(=O)N1CCC(C(=O)Nc2ccc(C(F)(F)F)cc2)CC1 | 12.4 |
| NC(=O)c1ccccc1NC(=O)CN1CCN(Cc2ccccc2)CC1 | -78.3 |
| CC(C)NC(=S)N1CCC(Cc2ccccc2)CC1 | -2.26 |
| COc1ccccc1C(=O)Nc1ccnn1C1CCN(CCC(C)c2ccc(C)o2)CC1 (stereo not drawn) | -80.8 |
| Fc1ccccc1N1CCN(C2CCCN(Cc3ccccc3C(F)(F)F)C2)CC1 (stereo not drawn) | -5.91 |
| CCCCC(=O)Nc1ccc(C(=O)N2CCN(C)CC2)cc1 | 6.41 |
| Cc1ccc(S(=O)(=O)N2CCN(C(=O)c3ccccn3)CC2)c(C)c1 | 20.1 |
| CCOc1ccc(-n2c(=O)cc(N3CCN(c4ccc(F)cc4)CC3)[nH]c2=O)cc1 | 9.15 |
| CN(C)S(=O)(=O)c1ccc(NC(=O)CN2CCC(Cc3ccccc3)CC2)cc1 | -32.8 |
| Cn1c(-c2ccc(F)cc2)cnc1NCc1ccccc1F.O=C(O)C(=O)O | -27.3 |
| Cc1sc2ncnc(SCC(=O)c3ccc(Cl)s3)c2c1C | 18.3 |
| Cc1csc(SC(C)C(=O)Nc2ccc3c(c2)OCCO3)n1 (stereo not drawn) | 6.25 |
| Cc1nc2nc(C)c(CCC(=O)N3CCN(c4ccccn4)CC3)c(C)n2n1 | -46.1 |
| Cc1[nH]c2ccccc2c1/C=N/NC(=O)c1ccc(N)cc1 | 11.2 |
| COc1ccc(OCC(=O)N2CCC3(CC2)CC(=O)c2ccccc2O3)cc1 | -88.9 |

| SMILES | hERG current change (%, negative = inhibition) at 10uM [%] |
| --- | --- |
| CC[C@]12CCCN3CCc4c(n(c5ccccc45)C(=O)C1)C32 (stereo partly drawn) | -65.7 |
| COc1cccc(C(=O)C2CCCN(C(=O)c3ccccc3Cl)C2)c1 (stereo not drawn) | 5.15 |
| Cc1c(C(=O)N2CCN(CCc3ccccc3)CC2)oc2ccccc12 | -72.4 |
| CN1CCN(c2ccccc2NC(=O)c2ccccc2F)CC1 | -70.8 |
| COCCN(C(=O)c1cc2c(s1)CCCCC2)c1c(N)n(CC(C)C)c(=O)[nH]c1=O | 3.04 |
| COC(=O)C1=C(N)Oc2cc(C)n(Cc3ccco3)c(=O)c2C1c1cccc(Cl)c1 (stereo not drawn) | -5.24 |
| CCc1cc(=O)oc2c3c(cc(OCC(=O)NCCCOC)c12)OC(C)(C)CC3 | 8.45 |
| Cc1ccc(-c2nnc(SCC(=O)Nc3nc4c(s3)CCCC4)n2C)cc1 | 6.99 |
| O=C1CC(c2ccc(F)cc2)CC2=C1C(c1ccc([N+](=O)[O-])o1)Nc1ccccc1N2 (stereo not drawn) | -47.3 |
| CCC(Sc1ccc2nnc(-c3ccc(F)cc3)n2n1)C(=O)OC (stereo not drawn) | -48.3 |
| Cc1ccc(C(=O)Nc2cccc(O)c2)cc1S(=O)(=O)N1CCCCCC1 | 11.2 |
| O=C1N=C(N2CCN(c3cccc4ccccc34)CC2)S/C1=C/c1cccs1 | 11.9 |
| Cc1cc(C)c(OCCN(C)C)c(Cl)c1.O=C(O)C(=O)O | -21.1 |
| CN(C)c1ccc(-c2nc3ccccc3n2C)cc1 | -49.9 |
| COc1cc(/C=N/N(C)C2=NS(=O)(=O)c3ccccc32)cc(OC)c1OC | 7.82 |
| COC(=O)N1CCN(c2ccc(Cl)c(Cl)c2)CC1 | -1.86 |
| O=[N+]([O-])c1ccc(Cc2nnc(-c3ccc(F)cc3)o2)cc1 | -57.2 |
| CCc1nnc(NC(=O)C(NC(=O)c2ccccc2Cl)C(C)C)s1 (stereo not drawn) | 0.192 |
| COc1cc2nc(CN3CCN(S(=O)(=O)c4ccc(C)c(C)c4)CC3)[nH]c(=O)c2cc1OC | -16.8 |
| CCNCCNc1ccc(Cl)cc1[N+](=O)[O-].Cl | -20.3 |
| Cc1ccccc1N1CCN(Cc2nc(Cc3ccccc3)no2)CC1 | 9.18 |
